# gsp agonist = agonists of gsp mutant (McCune-Albright syndrome) | gsp mutant cells, cAMP HTRF, 30 min | Potency, µM (highest dose often 76.9 µM), without a hit: at the top dose activation (cAMP increase), most hits filed as activators | 340,000 compounds, 0.13% hits; active means well fitted activation curve with a large enough effect; inconclusive means small, poorly fitted or top-dose-only effect, or another doubt; inactive means no such curve, though single readings can be large or run the other way; cell line not stated here;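 further: phosphodiesterase inhibitor Ro 20-1724 added with compounds to block cAMP breakdown; potency means the concentration at half of the fitted maximal effect; nearly all actives have a fitted effect of over 60% in size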
#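 Cells in DMEM/10% FBS with G418 were pretreated with compounds in DMSO plus […] (300 uM stock) for 30 min at 37C. cAMP was measured by HTRF (cAMP-d2 plus anti-cAMP antibody-K) after 30 min at room temperature.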
# FBPA coupling cs = coupling enzyme interference in Giardia aldolase counter-screen | coupling enzyme system counterscreen, AmpLite Red fluorescence | activity change, negative = inhibition, % at 58.2 µM, hits read low | 290,000 compounds, 0.67% hits | AID 2472; in the data active means activity change below about -30%; further: on the % scale 0 is the no-effect control and ±100 the full control effect
#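 Activity here indicates interference with the coupling reaction, not aldolase inhibition. Compounds at 57.5 uM final met coupling enzymes for 10 min at RT; substrate and AmpLite Red detection followed, with a 525/598 nm fluorescence read after 20 min.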
# gsp antag = antagonizes gsp, the McCune-Albright syndrome mutation. gsp-mutant cells, cAMP HTRF, 30 min. Potency, µM (titrated, usually from 76.9 µM), inactives show top-dose activity change, negative = inhibition, actives largely listed as inhibitors. 340,000 compounds, 0.4% hits. AID 624288; calls by dose curve; cell line not stated here;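 further: intracellular cAMP measured with PDE inhibitor Ro 20-1724 present during compound exposure; potency means the concentration at half of the fitted maximal effect; on the % scale 0 is the no-effect control and ±100 the full control effect; nearly all actives have a fitted effect of over 65% in size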
#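 Cells, 2000/well, grown 16–24 h in DMEM 10% FBS with 0.5 mg/ml G418, then compounds plus […] (300 uM addition stock), 30 min at 37C. cAMP read by HTRF (cAMP-d2 and anti-cAMP antibody-K in lysis buffer) after 30 min RT.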
# RXFP1 agonist = agonists of human relaxin receptor RXFP1. HEK293T-RXFP1 cAMP TR-FRET, 30 min; response scale: percent of porcine relaxin response, buffer zero. Potency, µM (doses to about 57.5 µM), inactives show top-dose activation, actives largely listed as activators. 370,000 compounds, 0.3% hits; active means well fitted activation curve with a large enough effect; inconclusive means small, poorly fitted or top-dose-only effect; further: potency means the concentration at half of the fitted maximal effect; on the % scale 0 is the no-effect control and ±100 the full control effect; nearly all actives have a fitted effect of over 60% in size
# Target sequence (Q9HBX9 whole entry, looked up): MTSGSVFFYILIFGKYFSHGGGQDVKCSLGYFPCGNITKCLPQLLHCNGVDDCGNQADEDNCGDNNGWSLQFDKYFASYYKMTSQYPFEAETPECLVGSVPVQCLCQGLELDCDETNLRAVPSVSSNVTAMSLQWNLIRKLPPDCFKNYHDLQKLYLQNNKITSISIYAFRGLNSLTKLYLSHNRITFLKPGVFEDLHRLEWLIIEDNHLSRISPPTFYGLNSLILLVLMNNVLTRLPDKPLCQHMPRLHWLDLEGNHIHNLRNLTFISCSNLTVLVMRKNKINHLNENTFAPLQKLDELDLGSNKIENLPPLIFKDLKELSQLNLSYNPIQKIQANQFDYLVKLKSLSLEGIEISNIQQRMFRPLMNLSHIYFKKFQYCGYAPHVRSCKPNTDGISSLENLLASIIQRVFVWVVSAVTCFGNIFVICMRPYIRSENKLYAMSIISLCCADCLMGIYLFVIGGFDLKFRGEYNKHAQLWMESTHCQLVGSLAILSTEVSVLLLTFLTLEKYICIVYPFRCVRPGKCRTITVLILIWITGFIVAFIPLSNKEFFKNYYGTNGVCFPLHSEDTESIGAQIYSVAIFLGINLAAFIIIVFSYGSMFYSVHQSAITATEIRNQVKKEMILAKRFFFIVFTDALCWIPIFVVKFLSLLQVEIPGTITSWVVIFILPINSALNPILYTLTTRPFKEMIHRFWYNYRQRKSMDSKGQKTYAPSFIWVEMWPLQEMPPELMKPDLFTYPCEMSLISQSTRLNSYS
#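 HEK293T cells stably expressing RXFP1 were pretreated with the PDE4 inhibitor Ro 20174, exposed to compounds for 30 min at 37C, lysed, and cAMP was read by TR-FRET. Data normalized to buffer (basal) and 29 nM porcine relaxin (100%).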
# RXFP1 antag = antagonists of human relaxin receptor RXFP1; Q9HBX9; HEK293-RXFP1, relaxin-stimulated cAMP HTRF, 30 min; stronger effect = lower value; activity change, negative = inhibition, % at 57.5 µM; 350,000 compounds, 0.59% hits; AID 1259400;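 active means activity change of -60% or lower, but not beyond a set lower limit; inconclusive means change between -60% and -40%, or beyond the set limit; inactive means change above -40%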; further: on the % scale 0 is the no-effect control and ±100 the full control effect
# Giardia kill = kills Giardia lamblia. 340,000 compounds, 0.15% hits. Giardia lamblia trophozoite viability. activity change, % at 7.66 µM, hits read low; in the data active means activity change below about -80%; inconclusive means between about -30% and that limit;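 further: parasites exposed to compound for two days anaerobically before the ATP read; on the % scale 0 is the no-effect control and ±100 the full control effect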
#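 ATP-content bioluminescence gauges trophozoite survival. Cells (100/well) receive compound and incubate anaerobically for 48 hrs at 37 deg C; detection reagent follows for 15-30 min at room temperature.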
# * = called active by the depositor; ? = inconclusive; / = no result given; [ ] = dose if it differs, or a comment. Most compounds without a hit are left out; they make up all but 1.6% or so of the library.
SMILES,gsp agonist,FBPA coupling cs,gsp antag,RXFP1 agonist,RXFP1 antag,Giardia kill
O=CN/N=C/c1c(O)ccc2ccccc12,-1%,-3,-1%,1%,-4,12
Cc1ccc(NC(=O)c2ccc([N+](=O)[O-])o2)cc1C,-33%,-6,-11%,0%,19,-94*
Cc1cc2nc3ccc(=[N+](C)C)cc-3sc2cc1N,-45%,-42*,?,-17%,?,39
O=C(c1cccc(Cl)c1)N1c2ncnn2C2(CCCCC2)[C@@H]2CCCC[C@@H]21,/,/,/,-3%,-61*,/
COc1cccc2cc(C(=O)C3=C(O)C(=O)N(Cc4ccco4)C3c3cccnc3)oc12 (stereo not given),10µM*,8,-2%,25µM*,8,-2
O=c1cc(-c2ccccc2)n2c(SCc3ccc([N+](=O)[O-])cc3)nnc2[nH]1,/,/,/,-1%,-12,/
COc1ccc(NC(=O)COc2ccccc2C(N)=O)cc1S(=O)(=O)N1CCCCC1,-1%,/,/,/,9,/
S=C(Nc1cccc(Cl)c1)Nc1cccc2cnccc12,1%,4,-6%,-2%,/,-8
COc1ccccc1C1NC(c2ccc3c(c2)OCO3)=CC(c2ccccc2O)N1 (stereo not given),/,/,/,/,/,-11
CCc1nc(N)nc(N)c1-c1ccc(N(C)Cc2ccccc2)c([N+](=O)[O-])c1,23%,/,-10%,/,-103*,-16
COc1cc(C(=O)/C=C/c2cccnc2)c([N+](=O)[O-])cc1OC,28%,/,8%,4%,/,-90*
COc1ccc(C(C)C)cc1S(=O)(=O)NCCCn1ccnc1,-75%,-1,7%,-1%,-63*,10
Cc1nn(-c2ccccc2)c(C)c1NC(=O)COc1ccc(C#N)cc1,-1%,1,1%,0%,-5,-5
CN1c2cc(Cl)ccc2-c2nc(SCC(=O)Nc3ccc(F)cc3F)ncc2S1(=O)=O,/,/,/,32µM*,1,/
CCOC(=O)c1c(NC(=O)C2CC(Cl)=CCC2C(=O)O)sc2c1CC(C)(C)OC2 (stereo not given),23%[15.4 µM],12,14µM*,5%,-6,0
CC(C)(CNS(=O)(=O)c1ccc2ccccc2c1)N1CCOCC1,-1%,/,7%,0%,-10,8
COc1ccc2nc(N=Nc3ccc(N(C)C)cc3)sc2c1,10%,-2,14%,0%,3,-82*
CC(=O)Nc1ccc(N/C=C2/CCCC2=O)cc1,-2%,-1,-1%,-6%,-10,2
COc1cccc(/C=N/Nc2ncnc(Cl)c2N)c1O,-10%,1,-1%,3%,-39,-2
CC(=O)N1CCn2c3c(c4cc(C)ccc42)CCCC31 (stereo not given),-17%,2,0%,4%,-3,?
COc1ccc(N2CCN(C(=O)CSc3nc4ccccc4nc3Cc3ccc(Cl)cc3)CC2)cc1,/,/,/,0%,-8,/
Cc1ccc(C(=O)N2CCC3(CC2)Oc2ccc(F)cc2C(=O)C32CC(c3cccnc3)=NO2)s1 (stereo not given),/,7,35µM*,-7%,/,10
Cc1ccc(NC(=O)Nc2ccc3c(c2)N(C)C(=O)CS3)cc1C,-24%,0,-29%,0%,/,-22
O=C(O)c1ccc(-n2ncc(Cl)c(Cl)c2=O)cc1,10µM*,/,/,/,5,/
O=C(COC(=O)CNC(=O)C1CCCCC1)NC1CCCC1,/,/,/,/,/,9
SMILES,gsp agonist,FBPA coupling cs,gsp antag,RXFP1 agonist,RXFP1 antag,Giardia kill
CCOC(=O)/C(C#N)=C1/C(=O)N(Cc2ccccc2)c2ccccc21,-5%,-38*,-2%,1%,5,-14
CC(C)C(=O)N1CCN(c2ccccc2NC(=O)c2ccc([N+](=O)[O-])o2)CC1,-25%,4,?,3%,8,-89*
Cn1c(=O)c2[nH]c(SCCN3CCOCC3)nc2n(C)c1=S,27%,/,?,/,-72*,30
NC(=O)c1ccsc1NC(=O)c1ccc([N+](=O)[O-])o1,-5%,/,-7%,/,11,-95*
O=C(NC1CCCCC1)c1ccc(Cn2c(SCc3ccccc3F)nc3cccnc32)cc1,/,/,/,-1%,-3,/
CCC1=C(OC(=O)N(CC)CC)N2C(=O)OC(=NCCc3c[nH]c4ccccc34)[C@]2(Cc2ccccc2)[C@H]2C1=CC[C@H]1C(=O)NC(=O)[C@H]12,-2%,-2,11µM*,-3%,/,-18
CCNC(=O)Oc1ccc[nH]c1=O,-30%,-63*,-4%,-3%,5,9
Cc1ccc(S(=O)(=O)N2CCCc3cc(NS(=O)(=O)c4ccc(C)c(C)c4)ccc32)cc1,/,/,/,0%,-10,/
COc1ccccc1C(=O)NC(=S)N1CCc2ccccc21,7%,-3,-8%,1%,-7,-16
Nc1nc(O)c(N=Nc2ccc(S(N)(=O)=O)cc2)c(=O)[nH]1,6%[15.4 µM],-1,15%,21%,5,-1
CCC(C)(C(=O)NC1CCCC1)N(Cc1cccs1)C(=O)c1ccccn1 (stereo not given),-13%[15.4 µM],-38*,5%,2%,-6,10
O=c1[nH]cc(CCc2ccccc2)c2ncncc12,/,/,/,/,/,-18
CCOC(=O)/C=c1/s/c(=C/c2ccc3cc(OC)ccc3c2)c(=O)n1CC(=O)NCc1ccc2c(c1)OCO2,-1%,/,3%,/,-79*,1
O=C(O)CCC(=O)N1N=C(c2ccccc2)CC1c1ccc(Br)cc1 (stereo not given),6%[15.4 µM],2,40µM*,-1%,-2,37
O=C(NNC(=O)c1cc(-c2ccccc2)nc2ccccc12)Nc1cccc(Cl)c1,11%,0,?,1%,-24,-28
COc1ccc(C(=O)Nc2cc(OC)c(NC(=O)c3ccco3)cc2OC)cc1,-6%,-35*,-20%,-2%,-10,-3
CCOc1ccc(C(C)=O)cc1CN1C(=O)NC2(CCCCCC2)C1=O,?,0,4%,-1%,-101*,-7
COCCCNC(=O)c1c(NC(=O)Cc2coc3cc(C)ccc23)sc2c1CCCC2,/,/,/,1%,-18,/
O=C(NC1CCN(Cc2ccccc2)C1)c1cccc(S(=O)(=O)N2CCOCC2)c1 (stereo not given),22%,/,9%,1%,-5,3
CO[C@H]1/C=C/O[C@@]2(C)Oc3c(C)c(O)c4c(O)c(c(C=NN5CCN(C)CC5)c(O)c4c3C2=O)NC(=O)/C(C)=C\C=C\[C@H](C)[C@H](O)[C@@H](C)[C@@H](O)[C@@H](C)[C@H](OC(C)=O)[C@@H]1C,/,/,?,0%,/,-26
